Reference: PubChem BioAssay (EPA / NIEHS)
“And” between values parts separate entries of the source, which are not always exact repeats. Equal values may be shown once. Results filed as inconclusive are left out. Where a structure was tested more than once in an assay, its records may differ in their call. The source made the active and inactive calls. Rule for the calls, unless noted: active = hit-call score of the fitted dose curve at least 0.9, where 1 is the maximum; inactive = score below 0.9.

Assays:
[1] = biological target: Retinoic acid receptor alpha (Homo sapiens) (UniProt P10276); experiment: ATG_DR5_RAR_CIS: Attagene CIS-FACTORIAL HepG2 Assay for human Retinoic Acid Receptor Alpha (RARE), DR5 submotif (AID 2282934); conditions: HepG2 Attagene cis-factorial RARE DR5 reporter, mRNA; actives raise or lower the signal
Retinoic acid receptor alpha (Homo sapiens), sequence (P10276 whole entry, looked up): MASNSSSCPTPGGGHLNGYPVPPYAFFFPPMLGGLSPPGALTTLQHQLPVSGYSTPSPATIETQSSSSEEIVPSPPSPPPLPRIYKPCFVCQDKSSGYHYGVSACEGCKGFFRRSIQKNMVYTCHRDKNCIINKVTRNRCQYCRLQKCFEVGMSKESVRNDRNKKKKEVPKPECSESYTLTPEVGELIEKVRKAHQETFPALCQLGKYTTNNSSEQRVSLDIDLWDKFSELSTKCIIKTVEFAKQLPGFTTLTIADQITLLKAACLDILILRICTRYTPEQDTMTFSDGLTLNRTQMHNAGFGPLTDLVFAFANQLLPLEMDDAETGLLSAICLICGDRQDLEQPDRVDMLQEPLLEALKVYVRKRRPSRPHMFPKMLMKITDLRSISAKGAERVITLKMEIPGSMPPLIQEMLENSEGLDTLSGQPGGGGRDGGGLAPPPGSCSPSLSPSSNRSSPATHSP
In short: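 HepG2, transient cis-reporter transfection, 24 h exposure. mRNA readout: RT-PCR, FAM label, HpaI cut, capillary electrophoresis. DMSO baseline, gain/loss fitting.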

[2] = ATG_GATA_CIS: Attagene CIS-FACTORIAL HepG2 Assay for human GATA Binding Protein (AID 2282944); conditions: HepG2 GATA cis-element reporter, Attagene multiplex mRNA; actives raise or lower the signal
In short: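 HepG2 cells transiently transfected with multiplexed cis-element reporter units reflecting endogenous transcription factor activity; reporter mRNA measured after 24 h dosing by RT-PCR, 6-FAM labeling, HpaI digestion and capillary electrophoresis. Bidirectional fitting versus DMSO baseline.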

[3] = ATG_PBREM_CIS: Attagene CIS-FACTORIAL HepG2 Assay for human Phenobarbital-responsive Enhancer Module (PBREM) (AID 2282955); conditions: HepG2 PBREM cis-reporter, Attagene multiplexed transcription; actives raise or lower the signal
In short: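 Cells were transfected with cis-element reporter units and treated for 24 h, after which RNA was extracted and reporter transcripts measured by RT-PCR and capillary electrophoresis.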

[4] = ATG_PPRE_CIS: Attagene CIS-FACTORIAL HepG2 Assay for human Peroxisome Proliferator-activated Response Element (PPRE) (AID 2282958); conditions: HepG2 PPRE cis-element reporter, Attagene transcription factor profiling; actives raise or lower the signal
In short: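 In this cell-based multiplex, a PPRE cis element drives a reporter sequence in transiently transfected HepG2 cells. Following 24 h treatment, labeled cDNA amplicons are sized and quantified by capillary electrophoresis, with DMSO defining baseline.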

[5] = biological target: Nuclear receptor subfamily 1 group I member 2 (Homo sapiens) (UniProt O75469); experiment: ATG_PXR_TRANS: Attagene TRANS-FACTORIAL HepG2 Assay for human Pregnane X Receptor (PXR) (AID 2283008; active = hit-call score of the fitted dose curve at least 0.9, where 1 is the maximum)
Nuclear receptor subfamily 1 group I member 2 (Homo sapiens), sequence (O75469 whole entry, looked up, the tested form may be a part): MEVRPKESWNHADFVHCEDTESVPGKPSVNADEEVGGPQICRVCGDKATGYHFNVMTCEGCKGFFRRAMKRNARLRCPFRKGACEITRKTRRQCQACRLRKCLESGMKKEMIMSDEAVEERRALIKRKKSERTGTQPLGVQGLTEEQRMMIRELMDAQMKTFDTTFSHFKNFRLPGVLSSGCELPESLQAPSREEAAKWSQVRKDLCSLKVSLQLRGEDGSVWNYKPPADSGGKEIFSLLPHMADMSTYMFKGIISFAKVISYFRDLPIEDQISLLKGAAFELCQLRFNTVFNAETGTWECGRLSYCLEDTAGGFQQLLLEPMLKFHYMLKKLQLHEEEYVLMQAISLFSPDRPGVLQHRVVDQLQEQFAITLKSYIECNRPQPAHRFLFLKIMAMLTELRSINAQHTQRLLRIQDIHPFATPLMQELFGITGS
In short: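 Transactivation by exogenous PXR–GAL4 fusion measured as reporter transcript induction after 24 h compound treatment of transfected human HepG2 cells. Read-out via RT-PCR and capillary electrophoresis of labelled fragments, fitted upward relative to DMSO.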

[6] = read-out: Vascular cell adhesion molecule 1 (VCAM1), VCAM1 (gene 7412); experiment: BSK_LPS_VCAM1: BioMAP Diversity Plus: LPS Assay for Vascular cell adhesion molecule 1 (VCAM1) Biomarker Activity (AID 2283086); conditions: primary human HUVEC with PBMC; actives raise or lower the signal
In short: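 Cells are dosed in an LPS-stimulated endothelial/mononuclear co-culture and, after 24 h, VCAM-1 is quantified by ELISA. Activity in either direction is fitted relative to the DMSO negative control.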

CD38, CD38 (gene 952) = experiment: BSK_SAg_CD38: BioMAP Diversity Plus: SAg Assay for CD38 Biomarker Activity (AID 2283087); conditions: primary human HUVEC with PBMC; actives raise or lower the signal
In short: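 CD38 quantified by ELISA (fluorescence) in a superantigen-activated endothelial cell–PBMC co-culture at 24 h post-dose. Activity fitted in both directions relative to DMSO; parallel SRB and Alamar Blue cytotoxicity read-outs.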

[7] = read-out: Monocyte Chemoattractant Protein-1 (MCP1), CCL2 (gene 6347); experiment: BSK_SAg_MCP1: BioMAP Diversity Plus: SAg Assay for Monocyte Chemoattractant Protein-1 (MCP1) Biomarker Activity (AID 2283090); conditions: primary human HUVEC with PBMC; actives raise or lower the signal
In short: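 Values derive from bidirectional fitting of ELISA-measured MCP1 against DMSO controls. Readings were taken 24 h after dosing human vascular endothelial cells co-cultured with peripheral blood mononuclear cells under superantigen stimulation.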

[8] = read-out: E-selectin (Homo sapiens) (UniProt P16581); experiment: BSK_SAg_Eselectin: BioMAP Diversity Plus: SAg Assay for Eselectin Biomarker Activity (AID 2283091); conditions: primary human HUVEC with PBMC; actives raise or lower the signal
In short: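 Cell-surface E-selectin is read by ELISA at 24 h in the SAg co-culture of HUVEC and PBMC. Curves are fitted in both directions relative to DMSO. Parallel SRB total-protein staining tracks overt toxicity.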

[9] = read-out: Monokine induced gamma interferon (MIG), CXCL9 (gene 4283); experiment: BSK_SAg_MIG: BioMAP Diversity Plus: SAg Assay for Monokine induced gamma interferon (MIG) Biomarker Activity (AID 2283092); conditions: primary human HUVEC with PBMC; actives raise or lower the signal
In short: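 ELISA readout of MIG/CXCL9; primary human umbilical vein endothelial cells co-cultured with peripheral blood mononuclear cells; 24 h post-dose; gain/loss fit vs DMSO baseline.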

[10] = BSK_SAg_PBMCCytotoxicity: PBMC Cytotoxicity Assessment in the BioMAP Diversity Plus: SAg Assay (AID 2283093); conditions: primary human HUVEC with PBMC;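 note: PBMC viability measured as Alamar Blue reduction fluorescence at 546/580 nm; fitted both ways against DMSO so a hit may be loss or gain of signal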
In short: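 Alamar Blue reduction (6 h, ex/em 546/580 nm) read after 90 h culture of PBMC pre-dosed 1 h then stimulated with SEB plus TSST-1, 20 ng/mL each. Gain or loss of signal fitted relative to DMSO.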

[11] = read-out: Interleukin-8 (IL8), CXCL8 (gene 3576); experiment: BSK_SAg_IL8: BioMAP Diversity Plus: SAg Assay for Interleukin-8 (IL8) Biomarker Activity (AID 2283094); conditions: primary human HUVEC with PBMC; actives raise or lower the signal
In short: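 Chemicals were dosed onto a human endothelial–PBMC co-culture, and IL-8 was quantified by ELISA after 24 h. Both increases and decreases were fitted relative to DMSO.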

[12] = BSK_SAg_Proliferation: Cell Proliferation Assessment in the BioMAP Diversity Plus: SAg Assay (AID 2283095); conditions: primary human HUVEC with PBMC;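 note: relative cell number as total protein by SRB absorbance in sub-confluent culture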
In short: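 Absorbance of sulforhodamine B at 560 nm reports total protein in a human vascular endothelial/PBMC co-culture after 96 h chemical exposure. Gain or loss of signal is fitted in both directions against DMSO.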

[13] = BSK_SAg_SRB: Viability Assessment in the BioMAP Diversity Plus: SAg Assay (AID 2283096); conditions: primary human HUVEC with PBMC;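 note: cells read one day after compound addition; hits may be either gain or loss of signal compared with DMSO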
In short: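 SRB absorbance at 560 nm served as the viability read-out. Cells (HUVEC plus peripheral blood mononuclear cells) were TCA-fixed and stained 24 h post-dosing; activity fitted in both directions against DMSO controls.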

[14] = biological target: Oxysterols receptor LXR-beta (Homo sapiens) (UniProt P55055); experiment: ATG_LXRb_TRANS: Attagene TRANS-FACTORIAL HepG2 Assay for human Liver X Receptor beta (LXRb) (AID 2282981; active = hit-call score of the fitted dose curve at least 0.9, where 1 is the maximum); conditions: HepG2 Attagene TRANS GAL4-LXRb reporter, mRNA
Oxysterols receptor LXR-beta (Homo sapiens), sequence (P55055 whole entry, looked up, the tested form may be a part): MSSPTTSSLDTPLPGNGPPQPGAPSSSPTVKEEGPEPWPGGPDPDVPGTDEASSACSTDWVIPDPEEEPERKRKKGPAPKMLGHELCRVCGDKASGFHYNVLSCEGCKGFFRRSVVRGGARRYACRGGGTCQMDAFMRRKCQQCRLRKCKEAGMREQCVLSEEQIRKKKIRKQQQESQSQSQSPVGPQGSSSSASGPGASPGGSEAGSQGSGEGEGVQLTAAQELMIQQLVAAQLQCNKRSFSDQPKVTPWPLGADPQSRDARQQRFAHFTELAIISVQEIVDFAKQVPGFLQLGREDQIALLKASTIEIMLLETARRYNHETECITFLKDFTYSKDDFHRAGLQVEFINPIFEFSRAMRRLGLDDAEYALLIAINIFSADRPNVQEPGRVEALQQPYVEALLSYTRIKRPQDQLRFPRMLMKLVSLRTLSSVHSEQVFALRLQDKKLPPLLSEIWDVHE
In short: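 After 24 h chemical treatment of transfected HepG2 cells carrying exogenous NR-Gal4 chimeras, reporter mRNA was quantified by fluorescent RT-PCR and capillary electrophoresis; activity taken as increase over DMSO controls.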

[15] = biological target: Hepatocyte nuclear factor 4-alpha (Homo sapiens) (UniProt P41235); experiment: ATG_HNF4a_TRANS: Attagene TRANS-FACTORIAL HepG2 Assay for human Hepatocyte Nuclear Factor 4 alpha (HNF4a) (AID 2282982; active = hit-call score of the fitted dose curve at least 0.9, where 1 is the maximum); conditions: HepG2 HNF4a transactivation reporter, mRNA readout
Hepatocyte nuclear factor 4-alpha (Homo sapiens), sequence (P41235 whole entry, looked up, the tested form may be a part): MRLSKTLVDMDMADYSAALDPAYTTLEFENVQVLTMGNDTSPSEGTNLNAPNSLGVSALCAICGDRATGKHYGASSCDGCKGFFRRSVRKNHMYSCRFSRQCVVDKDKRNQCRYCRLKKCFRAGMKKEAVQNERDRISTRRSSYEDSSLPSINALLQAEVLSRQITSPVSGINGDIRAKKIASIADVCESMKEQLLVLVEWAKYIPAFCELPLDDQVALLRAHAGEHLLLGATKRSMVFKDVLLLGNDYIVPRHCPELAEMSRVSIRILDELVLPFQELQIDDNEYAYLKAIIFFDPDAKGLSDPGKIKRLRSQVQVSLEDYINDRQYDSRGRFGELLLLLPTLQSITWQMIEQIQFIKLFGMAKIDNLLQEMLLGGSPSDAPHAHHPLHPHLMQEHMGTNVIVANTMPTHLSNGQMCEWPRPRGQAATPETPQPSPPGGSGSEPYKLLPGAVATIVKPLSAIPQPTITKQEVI
In short: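 Activity of an exogenous HNF4a–Gal4 fusion scored as induced GAL4-UAS reporter transcripts after 24 h chemical exposure of transfected human HepG2 cells. Read-out via RT-PCR with 6-FAM labelling and capillary electrophoresis; rise over DMSO baseline.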

[16] = ATG_NF_kB_CIS: Attagene CIS-FACTORIAL HepG2 Assay for human Nuclear Factor Kappa B (NF-kB) (AID 2282991); conditions: HepG2 Attagene cis-factorial NF-kB reporter mRNA; actives raise or lower the signal
In short: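 Measures mRNA induction of an NF-kB-responsive cis-element reporter in HepG2 cells transfected with multiple reporter units, sampled 24 h post-dosing; quantified by fluorescence after RT-PCR and capillary electrophoresis, fitted for activation or inhibition against DMSO.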

[17] = CCTE_Harrill_HTTr_CellCount_MCF7: CCTE's Cell Proliferation Assessment for the High-Throughput Transcriptomics (HTTr) Platform, Harrill Lab (AID 2284012; active = hit-call score of the fitted dose curve at least 0.9, where 1 is the maximum;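 note: cells exposed to compound for six hours; intended direction is loss of nuclei count meaning fewer cells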)
In short: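 Cell count served as viability reporter: loss of Hoechst-stained nuclei, counted by high content imaging, marks decreased growth or survival. Exposure was 6 h in MCF-7 cells across eight concentrations, with DMSO as baseline.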

[18] = read-out: Collagen I, COL1A1 (gene 1277); experiment: BSK_hDFCGF_CollagenI: BioMAP Diversity Plus: hDFCGF Assay for Collagen I Biomarker Activity (AID 2284250); conditions: primary human foreskin fibroblasts
In short: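 Collagen I ELISA, primary human foreskin fibroblasts, 24 h chemical exposure, DMSO = negative control/baseline, positive fitting direction.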

[19] = read-out: Monocyte Chemoattractant Protein-1 (MCP1), CCL2 (gene 6347); experiment: BSK_hDFCGF_MCP1: BioMAP Diversity Plus: hDFCGF Assay for Monocyte Chemoattractant Protein-1 (MCP1) Biomarker Activity (AID 2284285); conditions: primary human foreskin fibroblasts
In short: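 MCP-1 ELISA readout was taken 24 hours after dosing primary human dermal fibroblasts in the hDFCGF system, with DMSO as baseline. Parallel sulforhodamine B staining of total protein tracked overt cytotoxicity.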

Measured: AC50

E-selectin (Homo sapiens), sequence (P16581 whole entry, looked up): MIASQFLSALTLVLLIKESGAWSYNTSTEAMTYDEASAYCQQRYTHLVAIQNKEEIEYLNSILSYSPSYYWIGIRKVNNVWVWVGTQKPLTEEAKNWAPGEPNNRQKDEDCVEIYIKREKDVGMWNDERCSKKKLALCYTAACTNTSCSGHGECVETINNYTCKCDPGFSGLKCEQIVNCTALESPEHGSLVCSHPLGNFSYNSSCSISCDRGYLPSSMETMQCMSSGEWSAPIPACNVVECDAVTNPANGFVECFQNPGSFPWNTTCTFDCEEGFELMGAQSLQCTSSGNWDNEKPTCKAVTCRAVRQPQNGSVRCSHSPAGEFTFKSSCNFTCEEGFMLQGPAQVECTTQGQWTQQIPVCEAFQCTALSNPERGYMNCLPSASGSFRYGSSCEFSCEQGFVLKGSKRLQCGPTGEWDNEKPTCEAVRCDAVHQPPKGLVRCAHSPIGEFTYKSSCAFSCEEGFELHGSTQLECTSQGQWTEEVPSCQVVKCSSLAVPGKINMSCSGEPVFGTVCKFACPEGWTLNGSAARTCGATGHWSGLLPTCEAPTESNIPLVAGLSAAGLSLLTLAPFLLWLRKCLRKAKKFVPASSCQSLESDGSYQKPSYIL

Sc1nc2ccccc2s1
active: [4] 35.7 µM
not listed: [14] | [15] | [16] | [17] | [18] | [19]
inactive: all other assays above

CNC(=C[N+](=O)[O-])NCCSCc1csc(CN(C)C)n1
inactive: [2] | [3] | [4] | [14] | [15] | [16] | [17]

Oc1cccc2ccccc12
active: [12] 3.97 µM
not listed: [1] | [4] | [14] | [15] | [18] | [19]
inactive: all other assays above

O=[N+]([O-])c1cc(S(=O)(=O)Nc2ccccc2)ccc1Nc1ccccc1
inactive: [10] | [18]
active: [6] 13.6 µM and 12.6 µM | CD38, CD38 (gene 952) 25 µM and 26 µM | [7] 28.5 µM and 28.6 µM | [8] 12.1 µM and 19.5 µM | [9] 34.1 µM and 35.3 µM | [11] 20 µM and 14.4 µM | [12] 15 µM and 25.7 µM | [13] 29.3 µM and 31.8 µM | [18] 3.86 µM | [19] 30.8 µM and 29.7 µM

CC(=O)O[C@]1(C(C)=O)CC[C@H]2[C@@H]3C=C(C)C4=CC(=O)CC[C@]4(C)[C@H]3CC[C@@]21C
inactive: [17]

CC/C=C\CCO
inactive: [2] | [14] | [15] | [17]

Cc1c(C(N)=O)cc([N+](=O)[O-])cc1[N+](=O)[O-]
inactive: [6] | CD38, CD38 (gene 952) | [7] | [8] | [9] | [10] | [11] | [12] | [13] | [18] | [19]

OC(C(F)(F)F)(C(F)(F)F)C(O)(C(F)(F)F)C(F)(F)F
active: [6] 21.9 µM and 28.8 µM | CD38, CD38 (gene 952) 34.1 µM and 21.9 µM | [7] 43.3 µM and 40.8 µM | [8] 23.3 µM and 22.9 µM | [9] 50.6 µM and 49.6 µM | [11] 30 µM and 21.4 µM | [12] 22.9 µM and 36.4 µM | [13] 26.9 µM and 26.8 µM | [18] 30 µM | [19] 7.94 µM
inactive: [10] | [18] | [19]

OCCOCCOCCOCCOCCO
inactive: [1] | [2] | [4] | [14]

COc1ccccc1Oc1c(NS(=O)(=O)c2ccc(C(C)(C)C)cc2)nc(-c2ncccn2)nc1OCCO
inactive: [6] | CD38, CD38 (gene 952) | [7] | [8] | [9] | [10] | [11] | [13] | [18] | [19]
active: [12] 6.88 µM and 8.61 µM

CC(=O)Nc1c(I)c(NC(C)=O)c(I)c(C(=O)O)c1I
inactive: [1] | [2] | [15]

CCc1cc(C(N)=S)ccn1
inactive: [1] | [15] | [16] | [17]

CC1=CCCC(C)(C)C12CCC(C)O2 (stereo not drawn)
active: [5] 2.53 µM
inactive: [2] | [14] | [15]

C1CN(CCOCCN2CCOCC2)CCO1
inactive: [6] | CD38, CD38 (gene 952) | [7] | [8] | [9] | [10] | [11] | [12] | [13] | [18] | [19]
